Results as given in PubChem BioAssay (Tox21).
Where “and” joins values, the source holds several entries; their conditions need not be identical. Equal values may be shown once. Results filed as inconclusive are left out. Calls of active or inactive are those of the source. Unless noted, calls come from the whole dose curve; as a rule, active = well fitted curve in the direction sought with a large enough effect in the repeat runs; inconclusive = weak or mixed curves; inactive = no such curve, though single readings can be large; an effect the other way counts as inactive or inconclusive.

Legend:
[1] = qHTS assay for small molecule agonists of the p53 signaling pathway (AID 651631; calls by dose curve; note: nearly all actives have a fitted effect of over 15% in size)
Method in brief: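 Beta-lactamase reporter activity under p53 response elements was quantified in HCT-116 cells by FRET fluorescence, following 16 h incubation with test compounds at 37 °C and 2 h substrate development at room temperature.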

[2] = qHTS assay for small molecules that induce genotoxicity in human embryonic kidney cells expressing luciferase-tagged ATAD5 (AID 651632); note: nearly all actives have a fitted effect of over 15% in size
Method in brief: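 HEK293T cells carrying luciferase-tagged ATAD5 were given compound or DMSO vehicle and incubated 16 hr at 37C, 5% CO2. Luciferase activity was read after 30 min at room temperature with Amplite; a rise signals genotoxic stress.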

[3] = qHTS assay for small molecules that induce genotoxicity in human embryonic kidney cells expressing luciferase-tagged ATAD5 - cell viability (AID 651634; calls by dose curve; note: nearly all actives have a fitted effect of over 25% in size)
Method in brief: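 HEK293T cells carrying luciferase-tagged ATAD5, 2,000 cells/well, exposed to compound for 15.5 hr at 37C. Viability read as live-cell protease activity by CellTiter-Fluor fluorescence after 30 min at 37C.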

[4] = qHTS assay for small molecule disruptors of the mitochondrial membrane potential - cell viability (AID 720634; calls by dose curve;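 note: human HepG2 liver cancer cells; series mostly up to about 83 µM; nearly all actives have a fitted effect of over 20% in size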)
Method in brief: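 HepG2 cells, 2,000 per well, attached overnight, then treated 1 hr at 37 C, 5% CO2. Viability read as ATP by CellTiter-Glo luminescence after 30 min at room temperature. Read in the same wells as the m-MPI membrane-potential dye assay.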

[5] = qHTS assay for small molecule disruptors of the mitochondrial membrane potential (AID 720635); note: potency is the fitted concentration of half-maximal effect
Method in brief: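 Mitochondrial membrane potential tracked with Mito-MPS dye, red aggregates (ex 540/em 590 nm) against green monomers (ex 490/em 535 nm). Compound treatment 1 hr at 37C, dye 30 min in HepG2.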

[6] = qHTS assay to test for compound auto fluorescence at 590 nm (red) in HepG2 cells (AID 720674)
Method in brief: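 1 hr compound incubation on HepG2 cells, 37 C, 5% CO2; plate read ex 540 nm / em 590 nm; intensities reported as Rose Bengal sodium equivalents.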

[7] = qHTS assay to test for compound auto fluorescence at 535 nm (green) in HepG2 cells (AID 720675)
[8] = qHTS assay to test for compound auto fluorescence at 460 nm (blue) in HEK293 cells (AID 720678)
Method in brief: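 Measured: blue fluorescence (Ex 405/Em 460 nm) of compound-treated HEK293 cells, incubated overnight at 37C with 5% CO2 and scaled to triamterene equivalents.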

[9] = qHTS assay to test for compound auto fluorescence at 535 nm (green) in HEK293 cells (AID 720680)
[10] = qHTS assay to test for compound auto fluorescence at 590 nm (red) in HEK293 cell free culture (AID 720683)
Method in brief: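 Red-channel autofluorescence of compounds in culture medium (DMEM, 10% FBS), no cells, measured at 540/590 nm. Rose Bengal sodium is the reference fluorophore for equivalence.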

[11] = qHTS assay to test for compound auto fluorescence at 590 nm (red) in HepG2 cell free culture (AID 720684)
Method in brief: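 Steps: dispense MEM/10% FBS medium, no cells; pin compound or DMSO vehicle; read red channel, Ex/Em 540/590 nm. Output given as Rose Bengal sodium equivalents.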

[12] = qHTS assay to test for compound auto fluorescence at 460 nm (blue) in HepG2 cell free culture (AID 720685)
Method in brief: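 Compound (23 nL) or DMSO pinned into cell-free MEM with 10% FBS; blue fluorescence read at 405/460 nm excitation/emission, expressed as auto-fluorescence equivalency to triamterene.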

[13] = qHTS assay to test for compound auto fluorescence at 535 nm (green) in HepG2 cell free culture (AID 720686)
[14] = qHTS assay to test for compound auto fluorescence at 460 nm (blue) in HepG2 cells (AID 720687)
Method in brief: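 Blue-channel autofluorescence (Ex/Em 405/460 nm, triamterene-equivalent) was measured after 1 hr compound exposure at 37 C, 5% CO2. Cells were HepG2, plated overnight at 37 C in MEM plus 10% FBS.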

[15] = biological target: Glucocorticoid receptor (Homo sapiens) (UniProt P04150); assay: qHTS assay to identify small molecule agonists of the glucocorticoid receptor (GR) signaling pathway (AID 720691; active = well fitted activation curve with a large enough effect in the signal ratio in the repeat runs, not every such curve was filed as active; the % refers to the signal ratio)
Glucocorticoid receptor (Homo sapiens), sequence (P04150 whole entry, looked up): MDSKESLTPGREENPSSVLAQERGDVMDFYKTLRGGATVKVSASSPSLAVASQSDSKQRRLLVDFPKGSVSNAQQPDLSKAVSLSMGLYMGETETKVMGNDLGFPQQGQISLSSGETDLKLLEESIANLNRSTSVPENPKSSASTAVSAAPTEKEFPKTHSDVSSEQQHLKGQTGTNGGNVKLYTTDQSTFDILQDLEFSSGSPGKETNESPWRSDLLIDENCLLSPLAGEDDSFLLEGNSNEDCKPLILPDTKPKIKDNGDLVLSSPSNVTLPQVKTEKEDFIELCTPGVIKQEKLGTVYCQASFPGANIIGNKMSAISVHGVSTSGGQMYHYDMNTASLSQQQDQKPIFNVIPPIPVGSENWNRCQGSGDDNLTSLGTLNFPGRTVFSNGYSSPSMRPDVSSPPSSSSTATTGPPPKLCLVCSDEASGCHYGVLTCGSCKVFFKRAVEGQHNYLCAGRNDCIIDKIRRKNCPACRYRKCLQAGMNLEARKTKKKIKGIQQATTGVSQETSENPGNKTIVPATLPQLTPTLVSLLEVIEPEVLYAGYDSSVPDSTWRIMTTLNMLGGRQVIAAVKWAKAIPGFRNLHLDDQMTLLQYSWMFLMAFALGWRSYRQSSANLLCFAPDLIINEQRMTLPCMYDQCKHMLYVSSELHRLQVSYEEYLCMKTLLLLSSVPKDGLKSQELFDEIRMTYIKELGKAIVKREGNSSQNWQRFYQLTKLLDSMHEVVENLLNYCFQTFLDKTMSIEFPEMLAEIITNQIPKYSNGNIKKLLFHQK
Method in brief: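 GR-bla HeLa cells carrying a GRE-driven beta-lactamase reporter, exposed to compounds for 18 h at 37 C. Reporter activation read as fluorescence after 2 h with LiveBLAzer B/G FRET substrate at room temperature.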

[16] = biological target: Glucocorticoid receptor (Homo sapiens) (UniProt P04150); assay: qHTS assay to identify small molecule antagonists of the glucocorticoid receptor (GR) signaling pathway (AID 720692; active = well fitted inhibition curve with a large enough effect in the signal ratio in the repeat runs, not every such curve was filed as active; the % refers to the signal ratio)
Method in brief: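 GR-bla HeLa cells carrying a GRE-driven beta-lactamase reporter received compound after 4 h plating, then dexamethasone (5 nM final). After 18 h at 37C, the FRET substrate was loaded for 2 h at room temperature and fluorescence read.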

[17] = qHTS assay to test for compound auto fluorescence at 590 nm (red) in HEK293 cells (AID 720679)
Method in brief: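 Using HEK293 cells at 2,000 per well, the screen added 23 nL of each compound after cell attachment and incubated overnight (37C, 5% CO2). The plate reader then captured red-label fluorescence, Ex/Em 540/590nm.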

[18] = qHTS assay to test for compound auto fluorescence at 535 nm (green) in HEK293 cell free culture (AID 720682)
Method in brief: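 Each library compound, or DMSO control, is added by pintool to medium alone, comprising DMEM and 10% FBS. Emission at 535 nm following 485 nm excitation is quantified against fluorescein.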

[19] = qHTS assay to test for compound auto fluorescence at 460 nm (blue) in HEK293 cell free culture (AID 720681)
Method in brief: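 Blue fluorescence (Ex 405/Em 460 nm, triamterene-equivalent) was read immediately after pin transfer of compound or DMSO into medium (DMEM, 10% FBS) without cells.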

[20] = qHTS assay for small molecule agonists of the p53 signaling pathway - cell viability (AID 651633; calls by dose curve;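 note: p53RE-bla HCT reporter cells with a stable beta-lactamase p53 reporter; series mostly up to about 83 µM; nearly all actives have a fitted effect of over 30% in size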)
Method in brief: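 Viability counter-read: CellTiter-Glo luminescence (30 min, room temperature) in the same p53RE-bla plates. These plates had been exposed to compounds for 16 h at 37 C.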

Measured: Potency

O=C(O)C1C(C(=O)O)C2(Cl)C(Cl)=C(Cl)C1(Cl)C2(Cl)Cl (stereo unspecified)
not listed: [17] | [18] | [19] | [20]
inactive: all other assays above

Cc1cccc(N)c1C
not listed: [5] | [19] | [20]
inactive: all other assays above

Cc1cc(Cl)ccc1OC(C)C(=O)O (stereo unspecified)
not listed: [3] | [15] | [16] | [19] | [20]
inactive: all other assays above

CC(C)c1cccc(C(C)C)c1O
active: [5] 54.3 µM and 61.1 µM
not listed: [15] | [16] | [17] | [20]
inactive: all other assays above

Cl[C@H]1OCCO[C@@H]1Cl
not listed: [3] | [9] | [16] | [17] | [20]
inactive: all other assays above

CN(C)C(=O)C(c1ccccc1)c1ccccc1
not listed: [9] | [15] | [16] | [20]
inactive: all other assays above

COc1cc(-c2ccc(N)c(OC)c2)ccc1N
not listed: [3] | [5] | [7] | [9] | [15] | [16] | [19]
inactive: all other assays above

CNCC(O)c1ccc(O)cc1 (stereo unspecified)
not listed: [17] | [20]
inactive: all other assays above

CCCOC(=O)c1ccccc1C(=O)OCCC
not listed: [3] | [5] | [9] | [15] | [16]
inactive: all other assays above

CCOc1ccc(N)cc1
not listed: [17] | [20]
inactive: all other assays above

CSc1nnc(C(C)(C)C)c(=O)n1N
not listed: [3] | [9] | [19] | [20]
inactive: all other assays above

Nc1cccc(Cl)c1
not listed: [3] | [9] | [15] | [16] | [18] | [19] | [20]
inactive: all other assays above

COc1nc(NC(C)C)nc(NC(C)C)n1
not listed: [3] | [17] | [20]
inactive: all other assays above

N#Cc1cccc(C#N)c1
not listed: [7] | [9] | [17] | [20]
inactive: all other assays above
